# The supplement of paper PMC8728848
# About 410 targets per protein were measured; listed, in parts, are those with the strongest signals and a random draw of the rest.
# B1: Awp3 (Candida glabrata), B4UN32 (protein)
# chain: MISFVTLLAILGLLSISWADQTVRSVAGDQRVTDPVIVGDNSILDYYGGSNYDFSNNFEIGRGTLYIGKESYFSSFQSAPTDVPNSFHLLIKNTNNLQNNGQFIIENIKRHANQCSNSSIQVFPINFQNDGEFEIISGGVEGRCCLPTSVIAPQNFLNNGKFYYKVLTDTGSIYSGSCMQNVDIGASTTTTVNNNLWEFTGSINAQINGAVSGAAQINLDGSNMFVNANTFSGQVVNLINGGSFLQTSDPLSNIVVINGLGTSDTGVTSIAVKGKGKSFTYNPSSGIVKLTTVEGKTYAYQIGCGYNTKKFITNNDSGASYESADNFFVLTYSEPYSPQTCQLENSSIFSSNFISTSTSSSSSSSSASSLPSSMSSSLPSSLSSSLSSSLSSSMSSSMSSLFIIPPPYTTTRSSGSSIIDTEIVSFYSTTDSPGHTITGTTTTTLYGPHTHSSVSTPSSSSESSTTSNSSIESSSLPHTSVSSTPESSITPSSNTISSSPTSDFSSVQSSSIMESSSVVASSSVINSSSIVDSSSSSASSLPSSMSSSLSSSMSSSLPSSMSSSLSSSLSSSLSSSMSSSMSSLFIIPPPYTTTRSSGSSIIDTEIVSFYSTTDSPGHTITGTTTTTLYGPHTHSSVSTPSSSSESSTTSNSSIESSSLPHTSVSSTPESSITPSSNTISSSPTSDFSSVQSSSIMESSSVVASSSVINSSSIVDSSSSSASSLPSSMPSSLPSSMSSSLSSSMSSSLSSSLSSSLSSSMSSSMSSLFIIPPPYTTTRSSGSSIIDTEIVSFYSTTDSPGHTITGTTTTTLYGPHTHSSVSTPSSSSESSTTSNSSIESSSLPHTSVSSTPESSITPSSNTISSSPTSDFSSVQSSSIMESSSVVASSSATQSSSVINSSSIVDSSSSSASSLPSSMPSSLPSSLSSSLSSSLSSSMSSSMSSLFIIPPPYTTTRSSGSSIIDTEIVSFYSTTDSPGHTITGTTTTTLYESSIYSSSSSTIQESELSNTSRTTMTSNSSVSISSTSSRSSFSNTKSSTIVISQSASLPDSKTDIILSTSSNIGYSSRSLLSDLGTSISDSDIHHSVLHSTESYSSNESGTNPFTSIASLSNFIPESSSHTSTALGSENSVISSDILTTMSHPVATNSGDKPTTPKRSEQVSTTMTSSGPTPDTSSFDTDGMSAYSRPEFTTNSLEVNKSSTSQLGNNKQTFSNLQLESTRPHSENEVDNNTRLLQSIQQSSTYGTNNVNPLSPTGSISIPLTEDGQGDNNNWNSPATNDLCTQISFNLTATTITVTDRITITDSIHDISSEVITSYIYQTIVDQKTVTQTVDGKSLANKMSSIPKPSSRSLIQPQPPVAIELQEGAASTSRVSLVSLFISIILVLL
# Key:
# Experiment in all cases: glycan array binding signal (z-score within array); higher = stronger binding
# Conditions in all cases: glycan notation: IUPAC condensed, linker removed
# [1] = target: Fuc(a1-2)Gal(b1-3)GalNAc(b1-3)Gal(a1-4)Gal(b1-4)Glc
# Summary of the method: (§1)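 From the Consortium for Functional Glycomics database, 3228 arrays were curated, keeping only those whose protein sequence was available. Binding is given as a within-array Z-score averaged across arrays sharing a protein sequence and across linkers. Negative Z-scores can be read as non-binding.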
# [2] = target: Fuc(a1-2)Gal(b1-3)GlcNAc(b1-2)Man(a1-3)[Fuc(a1-2)Gal(b1-3)GlcNAc(b1-2)Man(a1-6)]Man(b1-4)GlcNAc(b1-4)[Fuc(a1-6)]GlcNAc
# Summary of the method: as §1
# [3] = target: Fuc(a1-2)Gal(b1-4)GlcNAc(b1-2)[Fuc(a1-2)Gal(b1-4)GlcNAc(b1-4)]Man(a1-3)[Fuc(a1-2)Gal(b1-4)GlcNAc(b1-2)Man(a1-6)]Man(b1-4)GlcNAc(b1-4)GlcNAc
# Summary of the method: as §1
# [4] = target: Fuc(a1-2)Gal(b1-4)[Fuc(a1-3)]GlcNAc(b1-2)Man(a1-3)[Fuc(a1-2)Gal(b1-4)[Fuc(a1-3)]GlcNAc(b1-2)Man(a1-6)]Man(b1-4)GlcNAc(b1-4)[Fuc(a1-6)]GlcNAc
# Summary of the method: as §1
# [5] = target: Fuc(a1-2)Gal(b1-4)[Fuc(a1-3)]GlcNAc(b1-3)Gal(b1-4)[Fuc(a1-3)]GlcNAc(b1-3)Gal(b1-4)[Fuc(a1-3)]GlcNAc
# Summary of the method: as §1
# [6] = target: Fuc(a1-2)Gal(b1-4)[Fuc(a1-3)]GlcNAc(b1-3)[Neu5Ac(a2-6)Gal(b1-4)GlcNAc(b1-6)]Gal(b1-4)Glc
# Summary of the method: as §1
# [7] = target: Fuc(a1-2)[Gal(a1-3)]Gal(b1-4)GlcNAc(b1-2)Man(a1-3)[Fuc(a1-2)[Gal(a1-3)]Gal(b1-4)GlcNAc(b1-2)Man(a1-6)]Man(b1-4)GlcNAc(b1-4)GlcNAc
# Summary of the method: as §1
# [8] = target: Fuc(a1-2)[GalNAc(a1-3)]Gal(b1-3)GalNAc(b1-3)Gal(a1-4)Gal(b1-4)Glc
# Summary of the method: as §1
# [9] = target: Fuc(a1-2)[GalNAc(a1-4)]Gal(b1-4)GlcNAc
# Summary of the method: as §1
# [10] = target: Fuc(a1-3)[Gal(b1-4)]GlcNAc(b1-6)GalNAc
# Summary of the method: as §1
# Gal(a1-4)GlcNAc = target: Gal(a1-4)GlcNAc
# Summary of the method: as §1
# [11] = target: Gal(b1-3)GlcNAc(a1-6)Gal(b1-4)GlcNAc
# Summary of the method: as §1
# [12] = target: Gal(b1-3)GlcNAc(b1-2)Man(a1-3)[Gal(b1-3)GlcNAc(b1-2)Man(a1-6)]Man(b1-4)GlcNAc(b1-4)GlcNAc
# Summary of the method: as §1
# [13] = target: Gal(b1-3)GlcNAc(b1-3)Gal(b1-4)GlcNAc(b1-6)[Gal(b1-3)GlcNAc(b1-3)]Gal(b1-4)Glc
# Summary of the method: as §1
# [14] = target: Gal(b1-3)GlcNAc(b1-3)Gal(b1-4)[Fuc(a1-3)]GlcNAc(b1-6)[Gal(b1-3)GlcNAc(b1-3)]Gal(b1-4)Glc
# Summary of the method: as §1
# [15] = target: Gal(b1-4)GlcNAc(b1-2)Man(a1-3)[Gal(b1-4)GlcNAc(b1-2)Man(a1-6)][GlcNAc(b1-4)]Man(b1-4)GlcNAc(b1-4)[Fuc(a1-6)]GlcNAc
# Summary of the method: as §1
# [16] = target: Gal(b1-4)GlcNAc(b1-2)Man(a1-3)[Man(a1-6)]Man(b1-4)GlcNAc(b1-4)GlcNAc
# Summary of the method: as §1
# [17] = target: Gal(b1-4)GlcNAc(b1-2)Man(a1-6)[GlcNAc(b1-2)Man(a1-3)]Man(b1-4)GlcNAc(b1-4)GlcNAc
# Summary of the method: as §1
# [18] = target: Gal(b1-4)GlcNAc(b1-2)[Gal(b1-4)GlcNAc(b1-4)]Man(a1-3)[Gal(b1-4)GlcNAc(b1-2)[Gal(b1-4)GlcNAc(b1-6)]Man(a1-6)]Man(b1-4)GlcNAc(b1-4)GlcNAc
# Summary of the method: as §1
# [19] = target: Gal(b1-4)GlcNAc(b1-3)Gal(b1-4)GlcNAc(b1-2)[Gal(b1-4)GlcNAc(b1-3)Gal(b1-4)GlcNAc(b1-6)]Man(a1-6)[Gal(b1-4)GlcNAc(b1-3)Gal(b1-4)GlcNAc(b1-2)Man(a1-3)]Man(b1-4)GlcNAc(b1-4)[Fuc(a1-6)]GlcNAc
# Summary of the method: as §1
# [20] = target: Gal(b1-4)GlcNAc(b1-3)Gal(b1-4)GlcNAc(b1-3)Gal(b1-4)GlcNAc(b1-2)[Gal(b1-4)GlcNAc(b1-3)Gal(b1-4)GlcNAc(b1-3)Gal(b1-4)GlcNAc(b1-6)]Man(a1-6)[Gal(b1-4)GlcNAc(b1-3)Gal(b1-4)GlcNAc(b1-3)Gal(b1-4)GlcNAc(b1-2)Man(a1-3)]Man(b1-4)GlcNAc(b1-4)[Fuc(a1-6)]GlcNAc
# Summary of the method: as §1
# [21] = target: Gal(b1-4)GlcNAc(b1-3)Gal(b1-4)GlcNAc(b1-3)Gal(b1-4)GlcNAc(b1-3)Gal(b1-4)GlcNAc(b1-3)Gal(b1-4)GlcNAc(b1-2)Man(a1-3)[Gal(b1-4)GlcNAc(b1-3)Gal(b1-4)GlcNAc(b1-3)Gal(b1-4)GlcNAc(b1-3)Gal(b1-4)GlcNAc(b1-3)Gal(b1-4)GlcNAc(b1-2)Man(a1-6)]Man(b1-4)GlcNAc(b1-4)[Fuc(a1-6)]GlcNAc
# Summary of the method: as §1
# [22] = target: Gal(b1-4)GlcNAc(b1-3)Gal(b1-4)GlcNAc(b1-3)Gal(b1-4)GlcNAc(b1-3)Gal(b1-4)GlcNAc(b1-3)Gal(b1-4)GlcNAc(b1-2)[Gal(b1-4)GlcNAc(b1-3)Gal(b1-4)GlcNAc(b1-3)Gal(b1-4)GlcNAc(b1-3)Gal(b1-4)GlcNAc(b1-3)Gal(b1-4)GlcNAc(b1-6)]Man(a1-6)[Gal(b1-4)GlcNAc(b1-3)Gal(b1-4)GlcNAc(b1-3)Gal(b1-4)GlcNAc(b1-3)Gal(b1-4)GlcNAc(b1-3)Gal(b1-4)GlcNAc(b1-2)Man(a1-3)]Man(b1-4)GlcNAc(b1-4)[Fuc(a1-6)]GlcNAc
# Summary of the method: as §1
# [23] = target: Gal(b1-4)GlcNAc(b1-3)Gal(b1-4)GlcNAc(b1-3)GalNAc
# Summary of the method: as §1
# [24] = target: Gal(b1-4)GlcNAc(b1-3)Gal(b1-4)GlcNAc(b1-6)[Gal(b1-3)]GalNAc
# Summary of the method: as §1
# [25] = target: Gal(b1-4)GlcNAc(b1-3)Gal(b1-4)[Fuc(a1-3)]GlcNAc(b1-3)Gal(b1-4)[Fuc(a1-3)]GlcNAc
# Summary of the method: as §1
# [26] = target: Gal(b1-4)GlcNAc(b1-3)GalNAc
# Summary of the method: as §1
# [27] = target: Gal(b1-4)GlcNAc(b1-3)[Fuc(a1-3)GlcNAc(b1-6)]Gal(b1-4)Glc
# Summary of the method: as §1
# Gal3S(b1-4)Glc = target: Gal3S(b1-4)Glc
# Summary of the method: as §1
# Gal4S6S(b1-4)GlcNAc = target: Gal4S6S(b1-4)GlcNAc
# Summary of the method: as §1
binder,measurement,setting,value
B1,glycan array binding signal (z-score),[1],2.34
same,glycan array binding signal (z-score),[2],1.49
same,glycan array binding signal (z-score),[3],3.23
same,glycan array binding signal (z-score),[4],-0.693
same,glycan array binding signal (z-score),[5],1.19
same,glycan array binding signal (z-score),[6],-1.1
same,glycan array binding signal (z-score),[7],2.45
same,glycan array binding signal (z-score),[8],2.28
same,glycan array binding signal (z-score),[9],-0.218
same,glycan array binding signal (z-score),[10],0.39
same,glycan array binding signal (z-score),Gal(a1-4)GlcNAc,2.25
same,glycan array binding signal (z-score),[11],0.259
same,glycan array binding signal (z-score),[12],2.55
same,glycan array binding signal (z-score),[13],1.3
same,glycan array binding signal (z-score),[14],2.48
same,glycan array binding signal (z-score),[15],1.4
same,glycan array binding signal (z-score),[16],-0.338
same,glycan array binding signal (z-score),[17],0.07
same,glycan array binding signal (z-score),[18],-0.258
same,glycan array binding signal (z-score),[19],-1.19
same,glycan array binding signal (z-score),[20],1.96
same,glycan array binding signal (z-score),[21],0.113
same,glycan array binding signal (z-score),[22],-0.313
same,glycan array binding signal (z-score),[23],1.03
same,glycan array binding signal (z-score),[24],-0.292
same,glycan array binding signal (z-score),[25],0.452
same,glycan array binding signal (z-score),[26],-0.074
same,glycan array binding signal (z-score),[27],-0.665
same,glycan array binding signal (z-score),Gal3S(b1-4)Glc,-0.288
same,glycan array binding signal (z-score),Gal4S6S(b1-4)GlcNAc,0.372
